Inconclusive results are not listed. Unmarked numbers belong to inactive results. Calls of active or inactive are those of the source. The call rests on the fitted dose curve; in most records, active means well fitted inhibition curve with a large enough effect; inconclusive means small, poorly fitted or top-dose-only effect, or effect the other way; inactive means flat fitted curve, though single readings scatter.
Molecular target: Pyruvate kinase (Leishmania mexicana) (UniProt Q27686)
Assay: Confirmation Assay for Inhibitors of Leishmania Mexicana Pyruvate Kinase (LmPK): for Probe SAR;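 on activity change, negative = inhibition: plate controls were uninhibited enzyme for no effect and no enzyme wells for full effect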
Details: purified LmPK, ATP generation, Kinase-Glo luminescence; series mostly up to 57.5 µM; activity change, negative = inhibition: at the top concentration
Description: NIH Chemical Genomics Center [NCGC] Malcolm Walkinshaw, Hugh Morgan, Linda Gilmore University of Edinburgh, UK MLPCN Grant: 1 R03 MH085697-01 NCGC Assay Overview: Pyruvate kinase (L. Mexicana) (LmPK) enzyme was supplied as a highly purified (>95% pure) sulphate-free preparation from University of Edinburgh, UK and assayed for its ability to generate ATP from ADP using phosphoenolpyruvate (PEP) as a substrate. ATP generation was detected in a coupled reaction by luciferase-mediated luminescence, an ATP-dependent process. Pyruvate kinase substrates, PEP and ADP, were present in the assay at Km and approximately 10-fold below Km respectively. The enzyme was assayed at an intermediate level of activity to screen for both inhibitors and activators.
NCGC Assay Protocol Summary: Three uL of enzyme mix (kept on ice) in assay buffer (50 mM Imidazole pH7.2, 50 mM KCl, 7 mM MgCl2, 0.01% Tween 20, 0.05% BSA) containing PEP (0.5 mM final concentration) and LmPK (0.1 nM final concentration) was dispensed into white solid bottom 1,536 well microtiter plates. 23 nL of compound were delivered by a pin tool and 1 uL of ADP mix in assay buffer (r.t; 0.1 mM final ADP concentration) was added. Plates were incubated at room temperature for 1 hour. Two uL of detection mix (Kinase-Glo, Promega; at 4 degree Celsius protected from light) was added and luminescence read by a ViewLux (Perkin Elmer) at 1 second exposure/plate. Data were normalized to the uninhibited and AC100 inhibition (no enzyme). To monitor activation, the first column contained a five-fold concentration of LmPK (0.5 nM).
Potency means the concentration at half of the fitted maximal effect.

Pyruvate kinase (Leishmania mexicana), sequence (Q27686 whole entry, looked up): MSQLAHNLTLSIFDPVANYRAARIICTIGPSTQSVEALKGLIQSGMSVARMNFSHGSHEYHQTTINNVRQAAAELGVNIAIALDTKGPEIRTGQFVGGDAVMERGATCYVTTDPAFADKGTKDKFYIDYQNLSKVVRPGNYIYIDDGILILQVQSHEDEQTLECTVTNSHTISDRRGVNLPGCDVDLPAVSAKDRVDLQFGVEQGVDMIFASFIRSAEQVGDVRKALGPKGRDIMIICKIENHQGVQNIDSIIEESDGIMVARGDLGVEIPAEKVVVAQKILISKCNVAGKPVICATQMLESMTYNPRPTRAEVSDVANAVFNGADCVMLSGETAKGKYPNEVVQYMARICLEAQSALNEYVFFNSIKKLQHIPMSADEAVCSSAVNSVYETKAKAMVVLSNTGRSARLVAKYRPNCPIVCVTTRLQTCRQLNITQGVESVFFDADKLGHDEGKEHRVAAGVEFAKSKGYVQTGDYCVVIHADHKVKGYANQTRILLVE

SMILES | activity change, negative = inhibition [%] | Potency
O=C1c2ccccc2C(=O)N1c1noc2ccccc12 | 4.19 | 
O=C(O)c1ccccc1OC1=NS(=O)(=O)c2ccccc21 |  | 1.63 µM (active)
COC(=O)c1ccccc1S(=O)(=O)Nc1ccc(OC)cc1 | 4.6 | 
Cc1ccc(NS(=O)(=O)c2ccc3c(c2)CCC(C)(C)O3)cc1C | 9.34 | 
Cc1ccc(-c2nc3ccccn3c2Nc2ccccc2C)o1 | 6.67 | 
COc1ccc(N2C(=O)c3ccccc3S2(=O)=O)cc1 | 6.47 | 
O=S1(=O)N=C(Sc2cccc3cccnc23)c2ccccc21 |  | 2.91 µM (active)
COc1ccc(-c2nc3cccc(C)n3c2Nc2ccc(C)cc2)cc1 | 1.54 | 
O=S1(=O)N=C(Oc2ccccc2C(F)(F)F)c2ccccc21 |  | 6.51 µM (active)
Cc1ccc(Nc2c(-c3ccc(C)s3)nc3cccc(C)n23)cc1 | -1.87 | 
Cc1nc(-c2ccc(S(=O)(=O)Nc3ccc(C)c(C)c3)s2)cs1 | 15.4 | 
O=S1(=O)N=C(Oc2ccccc2F)c2ccccc21 |  | 3.26 µM (active)
Cc1ccn2c(NC3CCCCC3)c(-c3ccc(C)o3)nc2c1 | 0 | 
O=S(=O)(c1ccc2c(c1)OCCO2)N1CCN(S(=O)(=O)c2c(F)cccc2F)CC1 |  | inactive
Cc1cc(=O)oc2cc(SC3=NS(=O)(=O)c4ccccc43)ccc12 |  | 1.83 µM (active)
Nc1cc(S(=O)(=O)N2CCN(S(=O)(=O)c3ccc4c(c3)OCCO4)CC2)ccn1 | 3.64 | 
Cc1ccc(C)c(SC2=N[S+](=O)([O-])c3cc(C(=O)Nc4ccc5ncccc5c4)ccc32)c1 | -10.8 | 
Cc1ccc(NS(=O)(=O)c2ccc3c(c2)CCC(=O)N3)cc1 | 12.6 | 
O=S1(=O)N=C(Oc2ccc(Br)cc2)c2ccccc21 |  | 2.91 µM (active)
CSc1cc2c(s1)c1cnn(Cc3cccc(O)c3)c(=O)c1n2C | 19.9 | 

SMILES | activity change, negative = inhibition [%] | Potency
Cc1ccc(NS(=O)(=O)c2cc3c(cc2F)NC(=O)CC3)cc1C | -3.34 | 
COc1ccccc1NS(=O)(=O)c1ccc2c(c1)CCC(=O)N2 | -2.12 | 
O=S1(=O)N=C(OCc2ccccc2)c2ccccc21 | -4.08 | 
O=C1CCc2cc(S(=O)(=O)Nc3ccc(F)cc3)ccc2N1 | 5.68 | 
O=S1(=O)N=C(Oc2ccccc2Br)c2ccccc21 |  | 5.8 µM (active)
Cc1ccc(NS(=O)(=O)c2cc3c(cc2C)NC(=O)CO3)cc1C | 15.9 | 
CC(=O)Nc1cccc(S(=O)(=O)Nc2ccc(C)c(C)c2)c1 | 1.41 | 
Cc1ccc(Nc2c(-c3ccc(C)o3)nc3ccccn23)cc1 | 16.8 | 
O=C1NS(=O)(=O)c2cc3c(cc21)C(=O)NS3(=O)=O | 2.34 | 
COc1cccc(OC2=NS(=O)(=O)c3ccccc32)c1 | 7.22 | 
Cc1sc(C)c2c1C(=O)NS2(=O)=O | 2.41 | 
Cc1ccc2nc(-c3ccc(C)o3)c(Nc3ccccc3)n2c1 | -1.71 | 
Nc1ccc2c(c1)C(=O)NS2(=O)=O | 2.28 | 
Cc1ccc(NS(=O)(=O)c2ccc3c(c2)CCC(=O)N3)cc1C | -0.583 | 
Cc1ccc(NS(=O)(=O)c2ccc(-c3ccccc3)cc2)cc1C | -0.78 | 
O=C1c2ccccc2C(=O)N1c1ccc(Cl)cc1 | 13.2 | 
Cc1ccc(-c2nc3ccc(Cl)cn3c2Nc2ccccc2)o1 | -0.673 | 
Cc1ccc(NS(=O)(=O)c2ccc(Cl)cc2)cc1C | 7.67 | 
Cc1ccc(NS(=O)(=O)c2cccc(Cl)c2)cc1C | 14.4 | 
COC(=O)c1ccc2c(c1)S(=O)(=O)NC2=O | -0.49 | 

— PubChem BioAssay AID2561 (National Center for Advancing Translational Sciences (NCATS), 2010)
